Test in all cases: NCI-60 one-dose screen, 48 h (100 = growth as untreated, 0 = no growth, -100 = all killed)
Common to all, as to conditions: 10 µM

Experiment [1] deals with NCI-H23 lung.
Experiment [2] has as its system NCI-H226 lung.
In experiment [3] the test system is NCI-H460 lung.
For experiment [4], the system named is HOP-92 NSCLC.
The subject of experiment [5] is NCI-H522 lung.
Experiment [6] deals with A549/ATCC NSCLC.
Experiment [7] relates to 786-0 renal.
The subject of experiment [8] is COLO 205 colon.
The subject of experiment [9] is HOP-62 NSCLC.

Compounds without any hit were thinned out: in the full panel of roughly 83,000, 20% have a hit.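 Percent growth is the endpoint: 0 to 100 indicates growth inhibition (40 means 60% inhibition), 0 means no net growth, and negative values indicate cell death.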 Unmarked numbers belong to inactive results. The source made the active and inactive calls. The calls were made as follows: active = growth percent below 10; inactive = the rest.

As for `O=C1NC(=O)c2c(CCCSc3nc4ccccc4c(=O)n3CCc3ccccc3)cccc21`, the growth in [1] was 76.7%; in [2] it was 82.9%; in [3], 83.8%; in [4], 94.5%; in [5], 89.3%; in [6], 89.4%. Besides, the growth in experiment [7] is 78.6%; in experiment [8], 118%.
Turning to `CC(=O)Oc1cc(OC(C)=O)c2ccccc2c1OC(C)=O`, the growth was 70.8% in experiment [1]; 88.4% in experiment [2]; 86.6% in experiment [3]; 107% in [4]; 68.2% in experiment [5]; 82.5% in [6]. Further, the growth in experiment [7] is 103%; in experiment [8], 92.9%.
For `CCCCCCCCCCCC[n+]1c(C)cc(N)c2ccccc21`, the growth in experiment [1] is -36.8% (active); in experiment [2] it was 11.1%; in experiment [9] it was 3.61% (active); in experiment [4] it was -6.03% (active); in experiment [5], -29.7% (active); in experiment [6] it was 57%. For the same molecule, in experiment [7], the growth was 0.277% (active).
Turning to `COc1ccc(C2=Cn3c(CCC(=O)c4nc5ccccc5[nH]4)nnc3SC2)cc1`, the growth in [1] is 94.5%; in [2], 89.3%; in [3], 101%; in experiment [4] it was 77.5%; in [5], 98.6%; in [6], 106%. Also, the growth was 104% in [7] and 123% in experiment [8].
In the case of `O=c1c(Br)ccc(Br)cc1Br`, the growth in experiment [1] is -51.8% (active); in experiment [2] it was 97.5%; in experiment [9], 15.2%; in experiment [3] it was 36.1%; in experiment [7], -29.3% (active); in experiment [8], -70.6% (active).
On to `O=[N+]([O-])c1ccc(NCSc2ccc(Cl)cc2)cc1`, for which the growth in experiment [1] was 99.4%; in experiment [2], 112%; in experiment [9] it was 109%; in experiment [4], 98.2%; in experiment [5], 86.5%; in [6], 96.3%. Moreover, the growth in experiment [7] is 93.4%; in experiment [8] it was 103%.
Turning to `O=C(c1ccccc1)N(C(=O)c1ccccc1)N1CCCC1`, the growth in experiment [1] is 96.4%; in experiment [2], 92.7%; in experiment [9] it was 104%; in experiment [3], 106%; in experiment [7], 110%; in experiment [8], 110%.
Turning to `O=C(CSc1nccc(Nc2cccc3ccccc23)n1)c1ccc(Cl)cc1`, the growth is 79.6% in experiment [1]; 84.8% in [2]; 99.5% in [3]; 82.5% in [4]; 81.9% in experiment [5]; 87.7% in experiment [6]. Moreover, the growth was 102% in [7] and 108% in [8].
Regarding `Cc1ccc(C2=NN(c3ccc(S(C)(=O)=O)cc3)C(=O)CC2)cc1`, the growth in [1] was -19.6% (active); in experiment [2] it was 77.6%; in experiment [3], 12.8%; in [4] it was 60.9%; in experiment [5], -28.5% (active); in experiment [6], 36.6%. In addition, the growth in experiment [7] was 38.3%; in [8], 4.23% (active).
As for `CCc1ccc(C2=NN(c3ccc(S(C)(=O)=O)cc3)C(=O)CC2)cc1`, the growth in [1] is -4.83% (active); in experiment [2], 69.1%; in experiment [3], 10.5%; in experiment [4], 68.6%; in [5], -1.27% (active); in experiment [6], 35.6%. Further, the figures for the growth in experiment [7] and in [8] were 36.4% and 22.5%, respectively.
With `COc1ccc2c(c1)CC=C1[C@@H]2CC[C@]2(C)C(=O)/C(=N/O)C[C@@H]12`, the growth is 102% in experiment [1]; 87.6% in experiment [2]; 101% in [3]; 96.5% in experiment [4]; 102% in experiment [5]; 99.4% in experiment [6]. The figures for the growth in experiment [7] and in experiment [8] were 90.3% and 103%, respectively.
On to `Cc1cn(-c2cc(F)cc(NC(=O)c3ccc(C)c(Nc4nccc(-c5cccnc5)n4)c3)c2)cn1`, for which the growth in [1] is 94.2%; in [2] it was -12.3% (active); in experiment [3], 20.1%; in experiment [4], -22% (active); in experiment [5], 11.5%; in experiment [6], 19.3%. Further, the growth in experiment [7] is -6.06% (active); in experiment [8], 70.9%.
`CCN1CC(CCN2CCOCC2)C(C(c2ccccc2)c2ccccc2)C1=O` (stereo not drawn): the growth is 105% in experiment [1]; 97.3% in experiment [2]; 108% in experiment [3]; 98.9% in [4]; 101% in experiment [6]; 114% in [7]. Further, the growth in experiment [8] is 110%.
As to `CCc1c2c(nc3ccc(OC(=O)N4CCC(N5CCCCC5)CC4)cc13)-c1cc3c(c(=O)n1C2)COC(=O)[C@]3(O)CC`, the growth in [1] was 5.19% (active); in [2], 7.44% (active); in experiment [3], 5.87% (active); in experiment [4], 72.3%; in experiment [6], 39.6%; in experiment [7], -47.7% (active). Besides, the growth in experiment [8] was 58.1%.
In the case of `O=C(Nc1cc([N+](=O)[O-])c2[nH]c(=O)c3ccccc3c2c1)C(F)(F)F`, the growth is 81.8% in [1]; 93.4% in experiment [2]; 38.4% in experiment [3]; 112% in experiment [4]; 77.2% in experiment [5]; 62% in [6]. Also, the figures for the growth in experiment [7] and in experiment [8] were 88.8% and 88.5%, respectively.
In the case of `COc1cc(C)ccc1Oc1nc(Nc2ccc(N3CCOCC3)cc2)ncc1NC(=O)Nc1cc(C(F)(F)F)cc(C(F)(F)F)c1`, the growth in experiment [1] was 72%; in experiment [2] it was 84.3%; in experiment [3], 24.7%; in experiment [4], 66.8%; in [5], 73.2%; in experiment [6] it was 14.5%. For the same molecule, the growth was 55% in experiment [7] and 109% in experiment [8].
On to `O=C(CCCCCCC(=O)Nc1ccccc1)NO`, for which the growth in experiment [1] is 3.33% (active); in experiment [2], 48.9%; in [3], 16.3%; in experiment [4], -10.4% (active); in [6] it was 7.25% (active); in experiment [7] it was 23.2%. Moreover, in experiment [8], the growth was -62.8% (active).
Regarding `COc1ccc(-c2nn(-c3cccc(Cl)c3)cc2-c2cc(-c3ccccc3)nc(N)n2)cc1`, the growth is 42.2% in experiment [1]; 69.3% in experiment [2]; 31.6% in experiment [3]; 69.2% in experiment [4]; 45.8% in experiment [5]; 61.1% in experiment [6]. Besides, the values for the growth in experiment [7] and in experiment [8] were 60.1% and 35.8%, respectively.
On to `COc1cc(/C=C2\CCCC3=C2NC(N)=NC3c2cc(OC)c(OC)c(OC)c2)cc(OC)c1OC` (stereo not drawn), for which the growth in experiment [1] was 11.6%; in [2], -61% (active); in [3] it was -42.6% (active); in experiment [4], -1% (active); in experiment [5] it was -38% (active); in experiment [6] it was -28.4% (active). Further, the growth in experiment [7] was -20.1% (active); in experiment [8], -0.149% (active).
With `O=c1cn[nH]c2ccc(Br)cc12`, the growth was 97.6% in experiment [1]; 100% in experiment [2]; 108% in [3]; 123% in [4]; 91.3% in experiment [5]; 102% in experiment [6]. Moreover, the growth was 99.6% in experiment [7] and 109% in [8].
As for `COc1cccc(-c2nc3sccn3c2-c2cccc(S(C)(=O)=O)c2)c1`, the growth is 85.4% in experiment [1]; 90.1% in [2]; 106% in experiment [3]; 87.3% in experiment [4]; 102% in experiment [5]; 102% in [6]. Besides, the growth is 100% in experiment [7] and 114% in [8].
With `N#Cc1c(-c2ccc(Cl)cc2)n(O)c2ccccc12`, the growth in experiment [1] is -13.5% (active); in [2], 75.7%; in [3], 9.12% (active); in experiment [4], -8.45% (active); in experiment [5], 10.7%; in experiment [6], 26.9%. For the same molecule, the growth in [7] was 8.19% (active); in [8], 115%.
On to `O=C1CCn2c1c(O)c1ccccc1c2=O`, for which the growth is 99.5% in experiment [1]; 101% in [2]; 105% in experiment [3]; 95.4% in experiment [4]; 112% in experiment [5]; 100% in experiment [6]. The growth in experiment [7] was 105%; in [8] it was 123%.
For the molecule `COc1ccccc1-n1c(-c2sc(NC(C)=O)nc2C)n[nH]c1=S`, the growth was 101% in experiment [1]; 106% in [2]; 110% in experiment [3]; 105% in experiment [4]; 102% in experiment [5]; 104% in experiment [6]. For the same molecule, the results for the growth in experiment [7] and in [8] were 106% and 116%, respectively.
On to `CC1=CC2C(C(O)CC3(C)C2CC(C)C32OCOC23COCO3)C2(C)C/C(=C/O)C(=O)C=C12` (stereo not drawn), for which the growth in experiment [1] is -0.378% (active); in [2], 78.4%; in experiment [3], 7.96% (active); in experiment [4], 94.1%; in experiment [5], -26.7% (active); in experiment [6], 41.8%. Also, the growth in experiment [7] was 58.8%; in experiment [8], -14.4% (active).
`Cc1cc(NC(=O)c2ccc(C)c(Nc3nccc(-c4cccnc4)n3)c2)cc(-n2cnc(C)c2)c1`: the growth in [1] was 67.6%; in [2], -17.6% (active); in [3], 2.48% (active); in experiment [4] it was 25.3%; in experiment [5], 59.3%; in experiment [6] it was 47.1%. The growth in experiment [7] is -30% (active); in experiment [8] it was 4.18% (active).
For the molecule `COc1ccc(-c2nn(-c3cccc(Cl)c3)cc2-c2c(C#N)c(N)n(N)c(=O)c2C#N)cc1`, the growth in experiment [1] is 66.9%; in [2], 66.5%; in experiment [3] it was 72.2%; in experiment [4], 53.8%; in experiment [5], -46% (active); in experiment [6], 66.2%. Moreover, the growth was 84.2% in experiment [7] and 85.3% in experiment [8].
In the case of `Cc1cn(-c2cccc(NC(=O)c3ccc(C)c(Nc4nccc(-c5cccnc5)n4)c3)c2)cn1`, the growth was 32.2% in experiment [1]; -43% (active) in [2]; -13% (active) in [3]; -13% (active) in [4]; -17.7% (active) in experiment [5]; 10.7% in experiment [6]. Moreover, the values for the growth in experiment [7] and in experiment [8] were -52.2% (active) and 11%, respectively.
Turning to `Cc1c2cnccc2c(C)c2c1oc1ccccc12`, the growth in experiment [1] is 56.1%; in [2], 69.4%; in experiment [3] it was 28.4%; in experiment [4] it was 113%; in experiment [5], 69.6%; in experiment [6], 43%. The growth in experiment [7] is 84.9%; in [8], 52.3%.
On to `O=S(=O)(O)c1cccc(Nc2ccc3ccccc3c2)c1`, for which the growth is 92% in experiment [1]; 86.5% in [2]; 101% in experiment [3]; 74.8% in experiment [4]; 87.9% in experiment [5]; 94.1% in [6]. Besides, the growth is 104% in experiment [7] and 97.8% in [8].
For the molecule `O=C1C=C(Nc2cccc(Br)c2)c2ccccc2C1=O`, the growth in [1] is 41.1%; in experiment [2], 91.3%; in [3], 12.7%; in [4], 39.1%; in experiment [5], 27.3%; in experiment [6], 16.7%. For the same molecule, the growth was 60.2% in [7] and 104% in experiment [8].
In the case of `COc1cc(C2C(C#N)=C(N)Oc3cc(O)ccc32)cc(OC)c1OC` (stereo not drawn), the growth in experiment [1] is 30.7%; in experiment [2], 68.4%; in experiment [3] it was 9.65% (active); in experiment [4], 49.7%; in experiment [5], 1.54% (active); in experiment [6], 21.4%. Besides, the growth in experiment [7] was 40.6%; in experiment [8], 8.35% (active).

Source of the values: PubChem BioAssay (NCI).
